Assay [1] in a line: Nuclear factor erythroid 2-related factor 2/antioxidant responsive element (Nrf2/ARE) small molecule agonists: qHTS cell viability counter screen in human keratinocytes (AID 1919968; active means well fitted curve in the direction sought with a large enough effect in the repeat runs; an effect the other way counts as inactive or inconclusive; further: nearly all actives have a fitted effect of over 55% in size; further: potency means the concentration at half of the fitted maximal effect). An outline of the steps: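 Fluorescence read-out from CellTiter-Fluor after 1 h at 37 C. Wells held HaCaT-derived ARE-luciferase reporter cells (1,500/well) treated 23 h with DMSO-dissolved compounds. Run in the same wells as the luciferase agonist read.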

Assay [2] has as its target Gonadotropin-releasing hormone receptor (Homo sapiens) (UniProt P30968). The assay is described as follows: Human gonadotropin-releasing hormone receptor (GnRHR) small molecule agonists, calcium flux assay in GnRHR-HEK293 cells (AID 1920063). Further: nearly all actives have a fitted effect of over 35% in size. The essentials:
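Calcium-dye fluorescence, Ex/Em=480/540, recorded every 1 sec over 3 min after compound addition to GnRHR-HEK293 cells. Cells had been seeded 18 hours earlier and dye-loaded for 1 hour at 37 C. Fifteen concentrations, triplicates.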
Background: Calcium flux is commonly read through the fluorescence of an indicator in the cells.

Assay [3] concerns the target KiSS-1 receptor (Homo sapiens) (UniProt Q969F8). Put plainly: Human kisspeptin (KISS1R) small molecule agonists, calcium flux assay in KISS1R-HEK293 cells (AID 1920064; active means well fitted curve in the direction sought with a large enough effect in the repeat runs; an effect the other way counts as inactive or inconclusive). An outline of the steps:
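Calcium flux read-out: kinetic fluorescence at Ex/Em=480/540, 1 s intervals over 3 min, after pin-tool compound addition to dye-loaded KISS1R-HEK293 cells. Fifteen concentrations, triplicates.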

Assay [4] is described as follows: G protein-coupled receptor (GPCR) small molecule agonists, calcium flux assay: HEK293 wild type cell line counter screen (AID 1920065). An outline of the steps: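 Agonist mode; 18 h seeding at 37 C, 1 h dye load at 37 C; compounds pinned from DMSO, ATP as positive control; kinetic fluorescence 480/540 nm, 3 min, 1 s reads; 15 concentrations, triplicate.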
Assay [5] can be described thus: p53 small molecule agonists, cell-based qHTS assay with human liver microsomes: qHTS cell viability counter screen (AID 1963579). Further: nearly all actives have a fitted effect of over 45% in size. Further: potency means the concentration at half of the fitted maximal effect. The essentials: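 Metabolically activated exposure: compounds, human liver microsomes and NADPH (0.5 mg/mL final apiece) were added to p53RE-bla cells seeded 5 h earlier, left 16 h at 37 C, and then assessed for viability by CellTiter-Glo luminescence.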
(In general: qHTS replaces the single test concentration by a dilution series.)

The nature of assay [6]: p53 small molecule agonists, cell-based qHTS assay with rat liver microsomes: qHTS cell viability counter screen (AID 1963580). Further: nearly all actives have a fitted effect of over 45% in size. The essentials: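 After the beta-lactamase ratio was read, CellTiter-Glo was added to the same wells and luminescence measured at 30 min; cells had been treated 16 h at 37 C with compounds, rat liver microsomes and NADPH (0.5 mg/mL final each).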

A short description of assay [7]: p53 small molecule agonists, cell-based qHTS assay: qHTS cell viability counter screen (AID 1963581). Further: nearly all actives have a fitted effect of over 45% in size. The essentials:
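Cytotoxicity read-out: ATP-based luminescence (CellTiter-Glo, 30 min RT) measured in the same wells as the p53 reporter assay, HCT-116 p53RE-bla cells, 16 h compound exposure at 37 C.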

Assay [8] in a line: p53 small molecule agonists, cell-based qHTS assay (AID 1963582; active means well fitted activation curve with a large enough effect in the signal ratio in the repeat runs, not every such curve was filed as active; the % refers to the signal ratio). An outline of the steps: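 Fluorescence intensity read-out of a beta-lactamase reporter under a p53 response element. Cells were exposed to DMSO-dissolved compounds for 16 h at 37 C, then developed with FRET substrate for 2 h at RT.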
For assay [9], the target named is 5-hydroxytryptamine receptor 2A (Homo sapiens) (UniProt P28223). Put plainly: 5-hydroxytryptamine receptor 2A (HTR2A) small molecule antagonists, cell-based qHTS assay (AID 1963586). Further: nearly all actives have a fitted effect of over 45% in size. An outline of the steps:
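CHO cells stably expressing human HTR2A were plated for 18 h at 37 C, then loaded with calcium dye for 1 h. Compounds were preincubated 5 min at room temperature before DOI (4 nM solution) was added. Kinetic fluorescence was read for 3 min.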

The target is the same in assay [10]. The assay is described as follows: 5-hydroxytryptamine receptor 2A (HTR2A) small molecule agonists, cell-based qHTS assay (AID 1963587). Further: nearly all actives have a fitted effect of over 30% in size. An outline of the steps:
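CHO cells stably expressing human HTR2A, plated 18 h, loaded with calcium dye 1 h at 37 C. Agonist mode: compounds added and intracellular calcium fluorescence recorded kinetically for 2 min at 1 sec intervals.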

Assay [11] addresses Muscarinic acetylcholine receptor M1 (Homo sapiens) (UniProt P11229). Put plainly: Cholinergic receptor muscarinic 1 (CHRM1) small molecule agonists, cell-based qHTS assay (AID 1963589). Further: nearly all actives have a fitted effect of over 35% in size. An outline of the steps:
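Calcium flux read-out: kinetic fluorescence at 1 sec intervals after pin-tool compound addition to dye-loaded CHRM1-CHO cells (human M1). Agonist mode; 15 concentrations tested in triplicate independent runs.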

The target of assay [12] is Beta-2 adrenergic receptor (Homo sapiens) (UniProt P07550). The assay is described as follows: Adrenergic beta2 receptor (ADRB2) small molecule antagonists, cell-based qHTS assay (AID 1963592). Further: series mostly up to about 92 µM; nearly all actives have a fitted effect of over 50% in size. The essentials:
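Assay format: CHO-ADRB2 cells, 18-20hr seeding at 37C/5% CO2, then compound plus 1nM isoproterenol agonist mix for 0.5hr RT. Homogeneous time-resolved fluorescence cAMP detection after 1hr, expressed as 665/615 nm ratio.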

For assay [13] the target is unchanged. Put plainly: Adrenergic beta2 receptor (ADRB2) small molecule agonists, cell-based qHTS assay (AID 1963593).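 Further: CHO cells stably overexpressing human ADRB2.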 An outline of the steps: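 CHO cells stably over-expressing ADRB2 were plated overnight at 37C, then dosed with compounds plus a stimulation mix containing 100uM IBMX and 25uM Ro-20-1724 for 0.5hr at room temperature. cAMP was measured by HTRF competition, 1hr.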

Assay [14] concerns the target D(2) dopamine receptor (Homo sapiens) (UniProt P14416). The assay is described as follows: Dopamine D2 receptor (DRD2) small molecule agonists, cell-based qHTS assay (AID 1963594). Further: nearly all actives have a fitted effect of over 35% in size. The essentials:
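HEK293 cells stably expressing human DRD2, pre-treated with PDE inhibitor Ro20-1724 (0.1 mM final) and compound 10 min at room temperature, then stimulated with NKH477 (200nM […]) for 30 min. cAMP read by HTRF (665/620 nm).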

A short description of assay [15]: p53 small molecule agonists, cell-based qHTS assay with rat liver microsomes (AID 1963578). An outline of the steps: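 Agonist mode in p53RE-bla reporter cells, with compounds co-incubated 16 h at 37 C alongside 0.5 mg/mL rat liver microsomes and 0.5 mg/mL NADPH (final), followed by a 2 h LiveBLAzer detection step.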
Assay [16] deals with Muscarinic acetylcholine receptor M1 (Homo sapiens) (UniProt P11229). Put plainly: Cholinergic receptor muscarinic 1 (CHRM1) small molecule antagonists, cell-based qHTS assay (AID 1963588). Further: nearly all actives have a fitted effect of over 40% in size. The essentials:
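Compounds were tested at 15 concentrations in three independent runs. Dye-loaded CHRM1-CHO cells were exposed 5 min at room temperature before stimulation by acetylcholine added at 50nM. Intracellular calcium was read kinetically on FDSS for 3 min.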

Assay [17] in a line: cAMP Responsive Elements (CRE) small molecule antagonists, cell-based qHTS assay (AID 1963591; active means well fitted inhibition curve with a large enough effect in the signal ratio in the repeat runs, not every such curve was filed as active; the % refers to the signal ratio; further: potency means the concentration at half of the fitted maximal effect). The essentials: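 HEK293T CRE-bla; 18 h preincubation; compound pin-transfer; NKH477 0.25 uM final, 3 h, 37 C; LiveBLAzer FRET substrate 2 h RT.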
Assay [18] concerns the target D(2) dopamine receptor (Homo sapiens) (UniProt P14416). Put plainly: Dopamine D2 receptor (DRD2) small molecule antagonists, cell-based qHTS assay (AID 1963595; active means well fitted inhibition curve with a large enough effect in the signal ratio in the repeat runs, with a control signal flat; the % refers to the signal ratio; further: potency means the concentration at half of the fitted maximal effect). An outline of the steps:
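Antagonist mode in DRD2-HEK293 cells: after compound addition with 0.1 mM Ro20-1724, cells received quinpirole (12 nM) and NKH477 (200 nM) for 30 min at room temperature; HTRF cAMP read after 1 h detection.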

Assay [19] is described as follows: p53 small molecule agonists, cell-based qHTS assay with human liver microsomes (AID 1963577). Further: potency means the concentration at half of the fitted maximal effect.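 On activation: p53 response element beta-lactamase reporter cells with liver microsomes plus NADPH.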 An outline of the steps:
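In this qHTS, p53 response-element beta-lactamase cells receive test compound together with a microsome/NADPH activating system (0.5 mg/mL final each) and are incubated 16 h at 37 C before LiveBLAzer fluorescence detection.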

Assay [20] can be described thus: cAMP Responsive Elements (CRE) small molecule agonists, cell-based qHTS assay (AID 1963590). The essentials:
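Beta-lactamase reporter readout: LiveBLAzer B/G FRET substrate, 2 h at room temperature, added after 3 h compound treatment of CRE-bla HEK 293T cells at 37 C/5% CO2.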

Each structure is given as a SMILES string. Unmarked numbers belong to inactive results. Records with an inconclusive call do not appear. Activity calls are given as the source filed them. Unless noted, the call rests on the fitted dose curve.

5-hydroxytryptamine receptor 2A (Homo sapiens), sequence (P28223 whole entry, looked up): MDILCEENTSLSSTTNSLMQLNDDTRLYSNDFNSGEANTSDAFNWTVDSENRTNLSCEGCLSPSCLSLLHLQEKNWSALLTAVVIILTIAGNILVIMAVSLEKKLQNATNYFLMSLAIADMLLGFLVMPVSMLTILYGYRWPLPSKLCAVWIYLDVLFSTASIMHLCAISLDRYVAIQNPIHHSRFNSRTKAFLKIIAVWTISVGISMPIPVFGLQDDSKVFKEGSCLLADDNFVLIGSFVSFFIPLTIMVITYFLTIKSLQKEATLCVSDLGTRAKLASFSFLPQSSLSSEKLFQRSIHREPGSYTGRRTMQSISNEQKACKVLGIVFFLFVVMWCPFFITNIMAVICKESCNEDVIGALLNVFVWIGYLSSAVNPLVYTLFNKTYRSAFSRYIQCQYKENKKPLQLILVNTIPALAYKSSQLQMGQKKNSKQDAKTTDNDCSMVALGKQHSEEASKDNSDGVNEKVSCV
Muscarinic acetylcholine receptor M1 (Homo sapiens), sequence (P11229 whole entry, looked up): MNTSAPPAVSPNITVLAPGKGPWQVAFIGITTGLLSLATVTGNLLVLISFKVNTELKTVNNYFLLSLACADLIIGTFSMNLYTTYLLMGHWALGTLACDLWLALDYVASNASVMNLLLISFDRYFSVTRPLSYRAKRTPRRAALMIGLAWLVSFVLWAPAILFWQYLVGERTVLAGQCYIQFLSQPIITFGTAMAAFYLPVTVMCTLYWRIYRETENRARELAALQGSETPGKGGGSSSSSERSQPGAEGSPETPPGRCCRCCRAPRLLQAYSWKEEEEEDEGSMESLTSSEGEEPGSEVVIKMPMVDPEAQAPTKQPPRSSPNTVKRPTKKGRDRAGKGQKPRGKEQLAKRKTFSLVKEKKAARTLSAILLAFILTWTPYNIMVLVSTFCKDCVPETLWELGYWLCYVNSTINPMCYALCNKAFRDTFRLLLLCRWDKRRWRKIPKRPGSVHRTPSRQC
Gonadotropin-releasing hormone receptor (Homo sapiens), sequence (P30968 whole entry, looked up): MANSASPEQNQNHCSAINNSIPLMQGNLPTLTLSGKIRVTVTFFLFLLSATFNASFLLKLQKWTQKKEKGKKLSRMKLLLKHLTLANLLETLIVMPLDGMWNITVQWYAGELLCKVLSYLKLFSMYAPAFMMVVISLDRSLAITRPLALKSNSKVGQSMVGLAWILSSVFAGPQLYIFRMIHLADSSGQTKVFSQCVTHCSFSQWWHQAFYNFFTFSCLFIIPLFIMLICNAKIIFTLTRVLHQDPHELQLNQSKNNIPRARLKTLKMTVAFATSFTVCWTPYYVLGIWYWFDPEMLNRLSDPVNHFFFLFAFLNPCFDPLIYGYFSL
Beta-2 adrenergic receptor (Homo sapiens), sequence (P07550 whole entry, looked up): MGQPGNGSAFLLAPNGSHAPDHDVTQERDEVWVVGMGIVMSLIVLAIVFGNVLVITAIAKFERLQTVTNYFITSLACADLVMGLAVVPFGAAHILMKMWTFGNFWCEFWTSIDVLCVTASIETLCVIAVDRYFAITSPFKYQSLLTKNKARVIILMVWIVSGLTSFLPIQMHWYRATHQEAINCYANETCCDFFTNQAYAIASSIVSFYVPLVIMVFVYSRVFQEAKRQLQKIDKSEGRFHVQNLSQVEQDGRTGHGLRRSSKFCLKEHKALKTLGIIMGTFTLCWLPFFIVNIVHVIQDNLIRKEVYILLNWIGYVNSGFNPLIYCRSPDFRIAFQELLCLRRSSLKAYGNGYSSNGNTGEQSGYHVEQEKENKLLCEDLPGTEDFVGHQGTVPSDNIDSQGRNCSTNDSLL
D(2) dopamine receptor (Homo sapiens), sequence (P14416 whole entry, looked up): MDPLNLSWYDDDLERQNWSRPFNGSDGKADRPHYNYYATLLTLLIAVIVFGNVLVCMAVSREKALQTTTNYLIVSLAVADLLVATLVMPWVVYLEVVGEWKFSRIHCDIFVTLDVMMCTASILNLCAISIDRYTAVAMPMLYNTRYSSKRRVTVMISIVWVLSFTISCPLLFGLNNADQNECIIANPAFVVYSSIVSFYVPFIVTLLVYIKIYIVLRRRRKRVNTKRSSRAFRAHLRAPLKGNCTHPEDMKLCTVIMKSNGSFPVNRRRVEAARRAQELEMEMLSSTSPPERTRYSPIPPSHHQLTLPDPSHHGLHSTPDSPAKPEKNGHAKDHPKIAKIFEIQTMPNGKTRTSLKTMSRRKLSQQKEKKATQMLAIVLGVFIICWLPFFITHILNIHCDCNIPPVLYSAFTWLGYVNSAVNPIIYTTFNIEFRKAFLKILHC
KiSS-1 receptor (Homo sapiens), sequence (Q969F8 whole entry, looked up): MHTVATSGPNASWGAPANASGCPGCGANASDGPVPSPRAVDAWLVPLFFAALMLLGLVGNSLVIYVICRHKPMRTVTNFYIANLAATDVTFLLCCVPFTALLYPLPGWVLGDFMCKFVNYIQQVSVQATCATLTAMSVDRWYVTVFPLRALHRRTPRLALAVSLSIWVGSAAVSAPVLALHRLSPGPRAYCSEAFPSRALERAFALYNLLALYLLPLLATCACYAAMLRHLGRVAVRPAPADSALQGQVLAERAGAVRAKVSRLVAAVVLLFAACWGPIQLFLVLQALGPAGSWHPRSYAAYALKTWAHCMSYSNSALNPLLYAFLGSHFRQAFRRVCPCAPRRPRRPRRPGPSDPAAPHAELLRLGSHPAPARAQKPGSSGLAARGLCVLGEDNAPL

`CCOC(=O)CCN(SN(C)C(=O)Oc1cccc2c1OC(C)(C)C2)C(C)C`: the Potency entry in assay [1], in assay [2], in [3], in assay [4], in assay [5] and in assay [6] was “inactive” throughout. The Potency result in assay [7], in assay [8], in assay [9], in assay [10], in assay [11] and in [12] was “inactive” throughout. Also, the Potency entry in [13] and in [14] was “inactive” throughout.
With `C[C@H]1[C@H](c2ccc(Cl)cc2)SC(=O)N1C(=O)NC1CCCCC1`, the Potency result in [1], in assay [2], in assay [3], in [4], in assay [15] and in assay [5] was “inactive” in each case. Also, the Potency entry in assay [6], in assay [9], in [10], in [16], in assay [11] and in assay [17] was “inactive” in each case. Moreover, the Potency result in [12], in [13], in assay [14] and in assay [18] was “inactive” throughout.
Consider `IC(I)=C(I)I`, for which the Potency in assay [1] was 27.3 µM (active); in [5], 16.2 µM (active); in assay [18], 54.5 µM (active). Besides, the Potency result in assay [2], in assay [3], in assay [4], in assay [19], in assay [9] and in assay [10] was “inactive” each time. Moreover, the Potency entry in assay [16], in assay [11] and in assay [14] was “inactive” throughout.
`CCOCCOC(C)=O`: the Potency entry in [1], in assay [2], in assay [3], in assay [4], in assay [15] and in [11] was “inactive” each time. Also, the Potency result in assay [20] and in assay [14] was “inactive” in each case. The Potency in [17] is 12.8 µM (active).
In the case of `CN1C(=O)CN=C(c2ccccc2)c2cc([N+](=O)[O-])ccc21`, the Potency entry in assay [1], in [2], in assay [3], in assay [4], in [19] and in assay [15] was “inactive” in each case. Also, the Potency entry in assay [7], in assay [8], in assay [20], in assay [17], in assay [12] and in [13] was “inactive” each time. For the same molecule, the Potency result in [14] and in assay [18] was “inactive” each time.
With `COc1ccc(C(=O)c2c(C)n(CCN3CCOCC3)c3ccccc23)cc1`, the Potency result in assay [1], in assay [2], in [3], in assay [4], in assay [19] and in assay [15] was “inactive” throughout. Besides, the Potency result in assay [7], in assay [9], in assay [10], in assay [16] and in assay [11] was “inactive” throughout.
For the molecule `CCOP(=S)(OCC)SCS(=O)(=O)C(C)(C)C`, the Potency result in assay [1], in assay [2], in assay [3], in assay [4], in assay [5] and in [7] was “inactive” throughout. Moreover, the Potency result in assay [8], in assay [9], in [10], in assay [16], in assay [11] and in assay [20] was “inactive” each time. Also, the Potency result in assay [17], in assay [12], in [14] and in [18] was “inactive” in each case. For the same molecule, the Potency in assay [19] is 1.82 µM (active).
`O=C1C[C@@H]2OCC=C3CN4CC[C@]56c7ccccc7N1[C@H]5[C@H]2[C@H]3C[C@H]46`: the Potency entry in assay [1], in [2], in [3], in [4], in assay [19] and in assay [5] was “inactive” each time. Moreover, the Potency entry in assay [6], in assay [7], in assay [8], in [20], in assay [17] and in assay [12] was “inactive” each time. Further, the Potency result in [14] was “inactive”.
Take `NC(=S)C(N)=S`: the Potency result in assay [1], in [2], in [3], in assay [4], in assay [15] and in assay [5] was “inactive” each time. Also, the Potency entry in [6], in assay [7], in assay [8], in assay [10], in assay [16] and in assay [11] was “inactive” in each case. Besides, the Potency entry in [20], in assay [17], in [12], in assay [14] and in assay [18] was “inactive” each time.
